MITF primary: human MITF inhibition, primary screen; inhibition, % at 2.6 µM; AID 1259374; AlphaScreen MITF homodimerization, bead proximity signal; 650,000 compounds, 0.91% hits; in the data active means inhibition above about 50%;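 further: 0% = vehicle wells with protein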
GPR151 ag: activates the human receptor GPR151 | Q8TDV0 | PathHunter beta-arrestin GPR151 cells, luminescence | activation, % at 11.2 µM | 650,000 compounds, 1% hits | AID 1508602; in the data active means activation above about 4.9%;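 further: 0% = median of compound wells and 100% = cells with positive control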
FBW7 act: activators of human E3 ligase FBW7; Q969H0; AlphaScreen FBW7–phospho-cyclin E peptide binding, activator screen; normalized activity (activation), % at 26.1 µM; 650,000 compounds, 0.13% hits; in the data active means normalized activity above about 1.9%;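 further: purified mutant Fbw7 with reduced substrate affinity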
TEAD-YAP inh: TEAD-YAP interaction inhibition | HEK-TIYL cells, TEAD-Gal4/YAP UAS-luciferase luminescence | inhibition, % at 9.12 µM | 640,000 compounds, 1.4% hits | AID 1259422; in the data active means inhibition above about 32%;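 further: 0% = median of test compound wells and 100% = reference inhibitor wells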
* = called active by the depositor. Most compounds without a hit are left out; they make up all but 3.4% or so of the library.

Screening CC1=C(C(=O)Nc2ccccc2F)C(c2ccccn2)C2=C(CC(C)(C)CC2=O)N1 (stereo not drawn) returned MITF primary 11, GPR151 ag 0, FBW7 act 0 and TEAD-YAP inh 4.
For CCN1/C(=C/c2ccc3ccccc3[n+]2CC)C=Cc2ccccc21 the results were MITF primary 20, GPR151 ag 4, FBW7 act 0 and TEAD-YAP inh 88*.
Screening O=C(CSc1nnc(CNc2ccc(Cl)cc2)o1)c1cccs1 returned MITF primary -6, GPR151 ag 0, FBW7 act 0 and TEAD-YAP inh -11.
Screening CC(=C/c1ccccc1)/C=N/NC(=O)c1ccccn1 returned MITF primary 19, GPR151 ag -3, FBW7 act 0 and TEAD-YAP inh -7.
`Cc1ccc(-c2nnc(N)s2)cc1` gave MITF primary -14, GPR151 ag -2, FBW7 act 0 and TEAD-YAP inh -8.
Screening O=C(Nc1cccc(NC(=O)c2ccccc2F)c1)c1ccccc1F returned MITF primary 13, GPR151 ag 1, FBW7 act 0 and TEAD-YAP inh -8.
Cc1ccccc1NC(=O)c1cc(Cl)ccc1O was read as MITF primary -23, GPR151 ag -7, FBW7 act 0 and TEAD-YAP inh 42*.
Screening O=C(Cn1cnnn1)N1CCC(c2nc3sc4c(c3c(=O)[nH]2)CCCC4)CC1 returned MITF primary 1, GPR151 ag 0, FBW7 act 0 and TEAD-YAP inh -2.
`O=S(=O)(c1ccc2c(c1)N=Cc1c(nc3sccn13)O2)N1CCOCC1` gave MITF primary 6, GPR151 ag 0, FBW7 act 0 and TEAD-YAP inh -9.
CC(=O)Nc1ccc(Nc2nc(-c3c(C)nc4ncccn34)cs2)cc1 was read as MITF primary 3, GPR151 ag 0, FBW7 act 0 and TEAD-YAP inh -12.
O=C(Nc1ccc2c(c1)CN(S(=O)(=O)c1cccnc1)CC2)c1ccccc1Cl was read as MITF primary -6, GPR151 ag 3, FBW7 act 0 and TEAD-YAP inh 46*.
COC(=O)c1ccc(Cl)cc1NC(=O)c1cc(OC)ccc1Br was read as MITF primary -3, GPR151 ag -1, FBW7 act 0 and TEAD-YAP inh 37*.
`COc1ccc(/C=N/NC(=O)CCC(=O)Nc2ccc(Cl)cc2C)cc1OC` gave MITF primary -3, GPR151 ag -1, FBW7 act 0 and TEAD-YAP inh -1.
`c1ccc(-n2cnc3c(NCc4nc5ccccc5[nH]4)nc(Nc4ccncc4)nc32)cc1` gave MITF primary 9, GPR151 ag -2, FBW7 act 0 and TEAD-YAP inh 73*.
For Cc1ccc(NC(=O)Nc2cc(C)ccn2)cc1 the results were MITF primary 4, GPR151 ag 0, FBW7 act 0 and TEAD-YAP inh -26.
O=C1CC(C(=O)Nc2ccc(-c3cn[nH]c3)cc2)Cc2ccccc21 (stereo not drawn) was read as MITF primary -8, GPR151 ag 0, FBW7 act 0 and TEAD-YAP inh 34*.
For O=C(NCCc1nnc2n1CCN(Cc1cc3c(cc1Cl)OCO3)CC2)c1ccoc1 the results were MITF primary 1, GPR151 ag 0, FBW7 act 0 and TEAD-YAP inh 13.
`CCC(C)CNC(=O)C1CCN(C2CCN(Cc3cccc(C)n3)CC2)CC1` (stereo not drawn) gave MITF primary -6, GPR151 ag 3, FBW7 act 1 and TEAD-YAP inh 7.
`CN(c1ccc(Br)cc1)S(=O)(=O)c1ccc2c(c1)oc(=O)n2C` gave MITF primary 9, GPR151 ag 1, FBW7 act 0 and TEAD-YAP inh 34*.
For N#Cc1c(N)nc(SCC(=O)c2ccc(F)cc2)c(C#N)c1-c1ccc(O)cc1 the results were MITF primary -5, GPR151 ag 4, FBW7 act 0 and TEAD-YAP inh 34*.
CC(=O)c1cccc(NC(=O)Nc2cccnc2)c1 was read as MITF primary 6, GPR151 ag 0, FBW7 act 0 and TEAD-YAP inh 33*.
For c1csc(-c2nc(NC3CC3)c3ncn(-c4ccsc4)c3n2)c1 the results were MITF primary 10, GPR151 ag -2, FBW7 act 0 and TEAD-YAP inh 34*.
COc1cc(SC)ccc1C(=O)N1CCN(Cc2ccc3c(c2)OCO3)CC1 was read as MITF primary 7, GPR151 ag 1, FBW7 act 0 and TEAD-YAP inh 32*.
COc1cc(C(=O)Nc2ccc(O)c(-c3nc4cc(C)ccc4o3)c2)ccc1OCc1ccc(Cl)cc1 was read as MITF primary 4, GPR151 ag -1, FBW7 act 0 and TEAD-YAP inh 0.
`C[n+]1ccn(CCCNC(=O)C(Cl)Cl)c1` gave MITF primary 16, GPR151 ag 1, FBW7 act 0 and TEAD-YAP inh -1.
For NC(=O)c1ccc(Nc2ncc(Cl)c(-c3ccccc3)n2)cc1 the results were MITF primary 18, GPR151 ag 0, FBW7 act 2.6* and TEAD-YAP inh -6.
Cc1cccc(OCC(=O)Nc2ccc(Cl)c(-c3nc4cc(C)ccc4o3)c2)c1 was read as MITF primary -4, GPR151 ag 2, FBW7 act 0 and TEAD-YAP inh -11.
Screening COc1ccc(-c2nsc3c(N4CCC(C(N)=O)CC4)ncnc23)cc1 returned MITF primary 2, GPR151 ag -1, FBW7 act 0 and TEAD-YAP inh 39*.
`O=C(Cc1ccc2c(c1)OCCCO2)c1ccc(O)cc1O` gave MITF primary 3, GPR151 ag 2, FBW7 act 0 and TEAD-YAP inh 61*.
For CCNc1cc(N2CCC3(CC2)OCCO3)c2noc3c2c1C(=O)c1ccccc1-3 the results were MITF primary 21, GPR151 ag 1, FBW7 act -1 and TEAD-YAP inh 39*.
`COc1ccc(CCNC(=O)c2c[nH]c3ccc(S(=O)(=O)N(C)CCC#N)cc3c2=O)cc1OC` gave MITF primary 3, GPR151 ag -1, FBW7 act 0 and TEAD-YAP inh -4.
Cc1cc(NC(=O)C(=O)NCc2ccco2)no1 was read as MITF primary 0, GPR151 ag 0, FBW7 act 0 and TEAD-YAP inh 0.
For Cc1nccc2[nH]c(=O)c(C(=O)NCc3ccco3)cc12 the results were MITF primary 0, GPR151 ag 0, FBW7 act 0 and TEAD-YAP inh 4.
CCCOc1ccc(C(=O)NN)cc1OC was read as MITF primary 15, GPR151 ag -2, FBW7 act 1 and TEAD-YAP inh 47*.
N#Cc1c(NC(=O)c2c(F)cccc2F)sc2c1CCC2 was read as MITF primary 10, GPR151 ag 1, FBW7 act 0 and TEAD-YAP inh -31.
